Data taken from PubChem BioAssay (EPA / NIEHS).
A structure can be active in one record and inactive in another. The source made the active and inactive calls. The calls were made as follows: active = hit-call score of the fitted dose curve at least 0.9, where 1 is the maximum; inactive = score below 0.9.

Tests used:
[1] = read-out: Interleukin-1 alpha (IL1a), IL1A (gene 3552); test: BSK_KF3CT_IL1a: BioMAP Diversity Plus: KF3CT Assay for Interleukin-1 alpha (IL1a) Biomarker Activity (AID 2283070); details: primary human keratinocytes with fibroblasts; actives raise or lower the signal
How it was run: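 Readout is IL-1a level by ELISA, compared bidirectionally with DMSO as baseline. Cells: human keratinocytes co-cultured with foreskin fibroblasts, harvested 24 h post-dose.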

[2] = read-out: TIMP metallopeptidase inhibitor 2 (TIMP2), TIMP2 (gene 7077); test: BSK_KF3CT_TIMP2: BioMAP Diversity Plus: KF3CT Assay for TIMP metallopeptidase inhibitor 2 (TIMP2) Biomarker Activity (AID 2283071); details: primary human keratinocytes with fibroblasts; actives raise or lower the signal
How it was run: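 Chemicals were dosed onto human skin primary co-cultures of keratinocytes and foreskin fibroblasts, and TIMP-2 was measured by ELISA after 24 hours. Activity in either direction was fitted relative to DMSO.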

[3] = read-out: Transforming growth factor beta 1 (TGFb1), TGFB1 (gene 7040); test: BSK_KF3CT_TGFb1: BioMAP Diversity Plus: KF3CT Assay for Transforming growth factor beta 1 (TGFb1) Biomarker Activity (AID 2283072); details: primary human keratinocytes with fibroblasts; actives raise or lower the signal
How it was run: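 KF3CT co-culture (keratinocytes + fibroblasts), 24 h exposure → TGF-b1 ELISA → bidirectional fit, DMSO = baseline. Parallel SRB total-protein staining (0.1% SRB, 10% TCA fixation, 560 nm) for cytotoxicity.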

[4] = read-out: C-C motif chemokine 2 (Homo sapiens) (UniProt P13500); test: BSK_KF3CT_MCP1: BioMAP Diversity Plus: KF3CT Assay for Monocyte Chemoattractant Protein 1 (MCP1/CCL2) Biomarker Activity (AID 2283073); details: primary human keratinocytes with fibroblasts; actives raise or lower the signal
How it was run: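 Keratinocytes and foreskin fibroblasts were co-cultured, dosed with chemical, and sampled 24 h later. MCP-1 was quantified by ELISA, and the endpoint was analyzed with bidirectional fitting using DMSO as negative control.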

[5] = read-out: Matrix Metallopeptidase 9 (MMP9), MMP9 (gene 4318); test: BSK_KF3CT_MMP9: BioMAP Diversity Plus: KF3CT Assay for Matrix Metallopeptidase 9 (MMP9) Biomarker Activity (AID 2283074); details: primary human keratinocytes with fibroblasts; actives raise or lower the signal
How it was run: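 Values come from bidirectional fitting relative to DMSO of MMP-9 levels, which were measured by ELISA. Measurements were taken 24 h after chemical dosing of a keratinocyte and foreskin fibroblast co-culture.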

[6] = read-out: E-selectin (Homo sapiens) (UniProt P16581); test: BSK_LPS_Eselectin: BioMAP Diversity Plus: LPS Assay for Eselectin Biomarker Activity (AID 2283077); details: primary human HUVEC with PBMC; actives raise or lower the signal
How it was run: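 Signal of E-selectin, detected by ELISA, served as the endpoint; cells were umbilical vein endothelium with PBMC, read 24 h after treatment. DMSO defined baseline, and both increases and decreases were fitted.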

[7] = read-out: Interleukin-8 (IL8), CXCL8 (gene 3576); test: BSK_LPS_IL8: BioMAP Diversity Plus: LPS Assay for Interleukin-8 (IL8) Biomarker Activity (AID 2283078); details: primary human HUVEC with PBMC; actives raise or lower the signal
How it was run: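 Endothelial cells and PBMC from human donors are co-cultured, treated with chemicals and LPS, then assayed for IL-8 by ELISA after 24 h. Parallel SRB staining (0.1% SRB after 10% TCA fixation, 560 nm) flags cytotoxicity.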

[8] = BSK_LPS_SRB: Viability Assessment in the BioMAP Diversity Plus: LPS Assay (AID 2283079); details: primary human HUVEC with PBMC;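 also: total protein by sulforhodamine B absorbance as a cytotoxicity measure; measured one day after compound addition; fitted in both directions against DMSO so loss or gain of signal counts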
How it was run: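 Overt cytotoxicity was gauged by sulforhodamine B total-protein staining in a primary human vascular endothelial and mononuclear cell co-culture 24 h post-dosing. Activity was fitted in both directions relative to DMSO.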

[9] = read-out: Interleukin-1 alpha (IL1a), IL1A (gene 3552); test: BSK_LPS_IL1a: BioMAP Diversity Plus: LPS Assay for Interleukin-1 alpha (IL1a) Biomarker Activity (AID 2283080); details: primary human HUVEC with PBMC; actives raise or lower the signal
How it was run: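 Measured: IL-1 alpha via ELISA at 24 h in LPS-activated human umbilical vein endothelium–PBMC co-culture. Baseline: DMSO, bidirectional fitting.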

[10] = read-out: Monocyte Chemoattractant Protein-1 (MCP1), CCL2 (gene 6347); test: BSK_LPS_MCP1: BioMAP Diversity Plus: LPS Assay for Monocyte Chemoattractant Protein-1 (MCP1) Biomarker Activity (AID 2283081); details: primary human HUVEC with PBMC; actives raise or lower the signal
How it was run: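 LPS-stimulated HUVEC/PBMC co-culture; chemical, 24 h; MCP-1 by ELISA; bidirectional fit vs DMSO; cytotoxicity via SRB (0.1% stain, 10% TCA fix, 560 nm) in parallel wells.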

[11] = BSK_LPS_PGE2: BioMAP Diversity Plus: LPS Assay for Prostaglandin E2 (PGE2) Biomarker Activity (AID 2283082); details: primary human HUVEC with PBMC; actives raise or lower the signal
How it was run: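 Compounds were added to the LPS co-culture of endothelium and PBMC, and PGE2 was measured by ELISA after 24 h. Responses in either direction were fitted with DMSO as baseline.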

[12] = read-out: Macrophage colony-stimulating factor (MCSF), CSF1 (gene 1435); test: BSK_LPS_MCSF: BioMAP Diversity Plus: LPS Assay for Macrophage colony-stimulating factor (MCSF) Biomarker Activity (AID 2283083); details: primary human HUVEC with PBMC; actives raise or lower the signal
How it was run: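 Compound is added to a human vascular primary co-culture of umbilical vein endothelium and blood mononuclear cells. After 24 h, M-CSF is quantified by ELISA. Signal changes are fitted in both directions against DMSO.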

[13] = read-out: Tissue Factor, F3 (gene 2152); test: BSK_LPS_TissueFactor: BioMAP Diversity Plus: LPS Assay for Tissue Factor Biomarker Activity (AID 2283084); details: primary human HUVEC with PBMC; actives raise or lower the signal
How it was run: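 In this co-culture system of umbilical vein endothelium with PBMC, stimulated with LPS, cell-surface CD142 is detected by ELISA at 24 h. Endpoint values derive from bidirectional fitting, DMSO serving as baseline.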

[14] = read-out: Tumor necrosis factor (Homo sapiens) (UniProt P01375); test: BSK_LPS_TNFa: BioMAP Diversity Plus: LPS Assay for Tumour Necrosis Factor alpha (TNFa) Biomarker Activity (AID 2283085); details: primary human HUVEC with PBMC; actives raise or lower the signal
How it was run: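 Cells (umbilical vein endothelium plus peripheral blood mononuclear cells) were dosed with chemical, incubated 24 h, then TNFa was quantified by ELISA; values derive from bidirectional fitting with DMSO as baseline.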

[15] = read-out: Vascular cell adhesion molecule 1 (VCAM1), VCAM1 (gene 7412); test: BSK_LPS_VCAM1: BioMAP Diversity Plus: LPS Assay for Vascular cell adhesion molecule 1 (VCAM1) Biomarker Activity (AID 2283086); details: primary human HUVEC with PBMC; actives raise or lower the signal
How it was run: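 Cells are dosed in an LPS-stimulated endothelial/mononuclear co-culture and, after 24 h, VCAM-1 is quantified by ELISA. Activity in either direction is fitted relative to the DMSO negative control.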

CD40, CD40 (gene 958) [16] = test: BSK_SAg_CD40: BioMAP Diversity Plus: SAg Assay for CD40 Biomarker Activity (AID 2283088); details: primary human HUVEC with PBMC; actives raise or lower the signal
How it was run: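 Fluorescence ELISA read-out of CD40 from umbilical vein endothelium plus peripheral blood mononuclear cells, sampled 24 h after dosing. Values come from bidirectional curve fitting with DMSO as baseline.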

CD69, CD69 (gene 969) = test: BSK_SAg_CD69: BioMAP Diversity Plus: SAg Assay for CD69 Biomarker Activity (AID 2283089); details: primary human HUVEC with PBMC; actives raise or lower the signal
How it was run: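 ELISA, fluorescence read-out: CD69 on human umbilical vein endothelial cell + PBMC co-culture, 24 h post-dosing. Gain or loss of signal fitted bidirectionally against DMSO baseline.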

CD38, CD38 (gene 952) = test: BSK_SAg_CD38: BioMAP Diversity Plus: SAg Assay for CD38 Biomarker Activity (AID 2283087); details: primary human HUVEC with PBMC; actives raise or lower the signal
How it was run: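 CD38 quantified by ELISA (fluorescence) in a superantigen-activated endothelial cell–PBMC co-culture at 24 h post-dose. Activity fitted in both directions relative to DMSO; parallel SRB and Alamar Blue cytotoxicity read-outs.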

CD40, CD40 (gene 958) [17] = test: BSK_LPS_CD40: BioMAP Diversity Plus: LPS Assay for CD40 Biomarker Activity (AID 2283076); details: primary human HUVEC with PBMC; actives raise or lower the signal
How it was run: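 CD40 signal, measured by ELISA, is fitted in both directions relative to DMSO vehicle. The system is an LPS-driven human vascular primary co-culture of endothelial cells and PBMC, sampled 24 h after compound addition.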

Chain of Tumor necrosis factor (Homo sapiens) (P01375 whole entry, looked up): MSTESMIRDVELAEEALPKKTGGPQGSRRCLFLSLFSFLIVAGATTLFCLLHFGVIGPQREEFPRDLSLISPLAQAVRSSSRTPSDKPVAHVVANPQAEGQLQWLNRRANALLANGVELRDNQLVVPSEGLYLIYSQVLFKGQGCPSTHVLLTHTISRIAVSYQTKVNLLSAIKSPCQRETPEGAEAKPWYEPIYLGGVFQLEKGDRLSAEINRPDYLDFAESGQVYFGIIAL
Chain of E-selectin (Homo sapiens) (P16581 whole entry, looked up): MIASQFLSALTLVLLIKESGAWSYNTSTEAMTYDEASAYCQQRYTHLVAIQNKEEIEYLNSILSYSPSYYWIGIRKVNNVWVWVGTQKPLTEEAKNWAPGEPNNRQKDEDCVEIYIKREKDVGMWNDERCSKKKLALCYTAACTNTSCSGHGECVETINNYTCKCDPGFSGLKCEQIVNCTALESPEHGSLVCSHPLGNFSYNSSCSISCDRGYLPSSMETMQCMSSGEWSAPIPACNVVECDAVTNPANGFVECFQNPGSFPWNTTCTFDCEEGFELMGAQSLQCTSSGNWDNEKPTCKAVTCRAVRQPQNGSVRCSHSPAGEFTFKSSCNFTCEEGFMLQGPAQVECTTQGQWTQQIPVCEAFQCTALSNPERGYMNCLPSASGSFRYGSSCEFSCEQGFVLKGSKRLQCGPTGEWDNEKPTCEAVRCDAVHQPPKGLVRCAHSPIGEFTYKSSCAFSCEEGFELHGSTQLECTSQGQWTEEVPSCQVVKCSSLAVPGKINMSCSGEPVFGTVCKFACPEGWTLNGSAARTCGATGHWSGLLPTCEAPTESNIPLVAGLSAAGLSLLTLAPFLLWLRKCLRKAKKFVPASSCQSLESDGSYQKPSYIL

Row | Structure (SMILES) | outcome [1] | outcome [2] | outcome [3] | outcome [4] | outcome [5] | outcome [6] | outcome [7] | outcome [8] | outcome [9] | outcome [10] | outcome [11] | outcome [12] | outcome [13] | outcome [14] | outcome [15] | outcome (CD40, CD40 (gene 958) [16]) | outcome (CD69, CD69 (gene 969)) | outcome (CD38, CD38 (gene 952)) | outcome (CD40, CD40 (gene 958) [17]) | AC50 [7]
1 | CNC(C)=O | inactive | inactive | inactive | inactive | inactive | inactive | inactive | inactive | inactive | inactive | inactive | inactive | inactive | inactive | inactive | inactive | inactive | – | – | –
2 | CCCc1ccccc1 | inactive | inactive | inactive | inactive | inactive | inactive | inactive | – | inactive | inactive | inactive | inactive | inactive | inactive | inactive | inactive | inactive | inactive | – | –
3 | FC(F)(F)C(F)(F)C(F)(F)C(F)(F)C(F)(F)C(F)(F)I | inactive | inactive | – | inactive | inactive | inactive | inactive | – | inactive | inactive | inactive | inactive | inactive | inactive | inactive | inactive | inactive | – | inactive | –
4 | CCOc1ccc2[nH]cc(C(=O)NCc3ccccc3)c(=O)c2n1 | inactive | inactive | inactive | inactive | inactive | inactive | inactive | – | inactive | inactive | inactive | inactive | inactive | inactive | inactive | inactive | inactive | inactive | – | –
5 | FC(F)=C(F)C(F)(F)C(F)(F)C(F)(F)C(F)(F)C(F)(F)C(F)(F)F | inactive | inactive | – | inactive | inactive | inactive | inactive | – | inactive | inactive | inactive | inactive | inactive | inactive | inactive | inactive | – | – | – | –
6 | O=S(=O)(O)CCC(F)(F)C(F)(F)C(F)(F)C(F)(F)C(F)(F)C(F)(F)F | inactive | inactive | – | inactive | inactive | inactive | inactive | inactive | inactive | inactive | inactive | inactive | inactive | inactive | inactive | inactive | inactive | inactive | – | 22.5 µM (active)
